Experimental findings from PubChem BioAssay (EPA / NIEHS) are described below.

For orientation: AC50 means the concentration at which the activity in the assay is half-maximal.

Records with an inconclusive call do not appear. Activity calls are given as the source filed them. How the source made its calls, unless noted: active means hit-call score of the fitted dose curve at least 0.9, where 1 is the maximum; inactive means score below 0.9.

Test [1] can be described thus: ATG_TCF_b_cat_CIS: Attagene CIS-FACTORIAL HepG2 Assay for human T-Cell-Factor with beta-catenin (TCF/b-cat) (AID 2282965). The conditions noted are these: HepG2 TCF/beta-catenin cis-reporter transcription, actives raise or lower the signal. The method, boiled down: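 HepG2 cells transiently transfected with multiple cis-promoter-regulated reporter transcription units, so endogenous transcription factor activity is measured. Reporter mRNA read 24 hours after dosing by RT-PCR, fluorescent labelling and capillary electrophoresis; bidirectional fitting against DMSO.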

A short description of test [2]: ATG_TAL_CIS: Attagene CIS-FACTORIAL HepG2 Assay for human TAL Basal Promoter (AID 2282966).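 Further: background control endpoint measuring basal TAL promoter reporter mRNA not a specific factor.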 Conditions: HepG2 Attagene cis-factorial TAL promoter reporter; actives raise or lower the signal. The method, boiled down:
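Basal-promoter background-control endpoint from a multiplexed HepG2 reporter panel. Cells were exposed 24 h, then reporter mRNA was read by RT-PCR/CE fluorescence and fitted in both directions relative to DMSO.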

Test [3] can be described thus: ATG_VDRE_CIS: Attagene CIS-FACTORIAL HepG2 Assay for human Vitamin D Receptor Element (VDRE) (AID 2282968). Conditions: HepG2 VDRE cis-reporter transcription, actives raise or lower the signal. The method, boiled down: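 Transfected HepG2 reporter cells, chemical treatment 24 h. RNA isolated, cDNA amplified with reporter-specific primers, products analysed by capillary electrophoresis. Endpoint fitted in both directions versus DMSO.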

In test [4] the target is Nuclear receptor subfamily 1 group I member 3 (Homo sapiens) (UniProt Q14994). The test is described as follows: ATG_CAR_TRANS: Attagene TRANS-FACTORIAL HepG2 Assay for human Constitutive Androstane Receptor (CAR) (AID 2282969; active means hit-call score of the fitted dose curve at least 0.9, where 1 is the maximum;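 further: activators raise reporter mRNA above DMSO so AC50 marks induction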). The conditions noted are these: HepG2 Attagene TRANS-FACTORIAL CAR reporter. The method, boiled down:
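Steps: transient transfection of HepG2 with multiple GAL4-UAS reporter units; 24 h compound incubation; RNA isolation, RT-PCR, 6-FAM primer extension, HpaI digest; capillary electrophoresis. Gain-of-signal relative to DMSO negative control.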

For test [5], the target named is Estrogen receptor (Homo sapiens) (UniProt P03372). The test is described as follows: ATG_ERa_TRANS: Attagene TRANS-FACTORIAL HepG2 Assay for human Estrogen Receptor alpha (ERa) (AID 2282970; active means hit-call score of the fitted dose curve at least 0.9, where 1 is the maximum). The conditions noted are these: HepG2 Attagene TRANS ERa GAL4 reporter, mRNA. The method, boiled down:
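Gal4-fusion ERa transactivation, measured as reporter transcript level in transiently transfected HepG2 cells. Exposure 24 h; RT-PCR plus capillary electrophoresis with fluorescence detection.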

The target of test [6] is Steroid hormone receptor ERR1 (Homo sapiens) (UniProt P11474). Briefly: ATG_ERRa_TRANS: Attagene TRANS-FACTORIAL HepG2 Assay for human Estrogen-Related Receptor alpha (ERRa) (AID 2282971; active means hit-call score of the fitted dose curve at least 0.9, where 1 is the maximum). Conditions: HepG2 Attagene TRANS reporter, ERRa transactivation. The method, boiled down: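 HepG2 cells transiently transfected with GAL4-UAS reporter units and chimeric NR-Gal4 constructs; after 24 hour compound incubation, reporter mRNA quantified by RT-PCR, fluorescent labelling and capillary electrophoresis, gain of signal versus DMSO.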

Test [7] has as its target X-box-binding protein 1 (Homo sapiens) (UniProt P17861). The test is described as follows: ATG_Xbp1_CIS: Attagene CIS-FACTORIAL HepG2 Assay for human X-box Binding Protein 1 (XBP1) (AID 2282972). Conditions: HepG2 XBP1 cis-element reporter, Attagene multiplex; actives raise or lower the signal. The method, boiled down:
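Human hepatoma HepG2, cis-element reporter system, 24 h treatment; mRNA quantified by RT-PCR/CE fluorescence; fit relative to DMSO.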

Test [8] can be described thus: ATG_GAL4_TRANS: Attagene TRANS-FACTORIAL HepG2 Assay for GAL4 (Internal Marker) (AID 2282976; active means hit-call score of the fitted dose curve at least 0.9, where 1 is the maximum). Conditions: HepG2 Attagene TRANS GAL4 internal marker reporter. The method, boiled down: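 Background-control readout: GAL4-UAS reporter transcript in transiently transfected HepG2 cells after 24 h compound exposure. Measured by RT-PCR, 6-FAM primer extension, HpaI digest and capillary electrophoresis; gain-of-signal fit versus DMSO.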

Test [9] in a line: ATG_M_19_TRANS: Attagene TRANS-FACTORIAL HepG2 Assay for M19 Transcription Factor (Internal Marker) (AID 2282974; active means hit-call score of the fitted dose curve at least 0.9, where 1 is the maximum). Conditions: HepG2 Attagene TRANS-FACTORIAL M19 internal marker reporter. The method, boiled down:
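Background-control readout: after 24 h chemical exposure of transfected HepG2 carrying GAL4-driven reporter units, RNA was reverse-transcribed, amplified, fluorescently labeled and sized by capillary electrophoresis; gain-of-signal fit against DMSO.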

Chain of Estrogen receptor (Homo sapiens) (P03372 whole entry, looked up, the tested form may be a part): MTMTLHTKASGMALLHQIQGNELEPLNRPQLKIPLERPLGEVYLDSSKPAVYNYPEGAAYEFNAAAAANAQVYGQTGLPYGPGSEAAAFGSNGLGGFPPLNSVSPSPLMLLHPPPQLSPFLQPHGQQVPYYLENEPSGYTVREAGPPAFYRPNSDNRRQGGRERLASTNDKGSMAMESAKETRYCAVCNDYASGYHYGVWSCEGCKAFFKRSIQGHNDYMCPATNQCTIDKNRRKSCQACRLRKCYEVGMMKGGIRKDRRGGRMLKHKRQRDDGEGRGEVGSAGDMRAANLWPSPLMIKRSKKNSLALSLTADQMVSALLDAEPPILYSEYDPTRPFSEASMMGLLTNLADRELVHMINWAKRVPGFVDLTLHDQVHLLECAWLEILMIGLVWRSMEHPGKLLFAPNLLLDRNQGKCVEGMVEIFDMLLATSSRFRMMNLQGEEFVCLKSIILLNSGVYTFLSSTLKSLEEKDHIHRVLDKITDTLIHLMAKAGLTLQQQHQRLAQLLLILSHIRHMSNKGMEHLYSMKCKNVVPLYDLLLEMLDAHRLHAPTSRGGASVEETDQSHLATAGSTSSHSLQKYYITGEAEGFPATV
Chain of X-box-binding protein 1 (Homo sapiens) (P17861 whole entry, looked up): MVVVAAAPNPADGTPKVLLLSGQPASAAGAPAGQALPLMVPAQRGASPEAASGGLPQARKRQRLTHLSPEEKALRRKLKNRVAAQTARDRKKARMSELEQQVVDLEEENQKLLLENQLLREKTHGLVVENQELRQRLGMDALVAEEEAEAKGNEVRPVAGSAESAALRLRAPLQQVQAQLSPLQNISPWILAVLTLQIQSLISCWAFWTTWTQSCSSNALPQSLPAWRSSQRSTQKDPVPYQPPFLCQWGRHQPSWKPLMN
Chain of Steroid hormone receptor ERR1 (Homo sapiens) (P11474 whole entry, looked up, the tested form may be a part): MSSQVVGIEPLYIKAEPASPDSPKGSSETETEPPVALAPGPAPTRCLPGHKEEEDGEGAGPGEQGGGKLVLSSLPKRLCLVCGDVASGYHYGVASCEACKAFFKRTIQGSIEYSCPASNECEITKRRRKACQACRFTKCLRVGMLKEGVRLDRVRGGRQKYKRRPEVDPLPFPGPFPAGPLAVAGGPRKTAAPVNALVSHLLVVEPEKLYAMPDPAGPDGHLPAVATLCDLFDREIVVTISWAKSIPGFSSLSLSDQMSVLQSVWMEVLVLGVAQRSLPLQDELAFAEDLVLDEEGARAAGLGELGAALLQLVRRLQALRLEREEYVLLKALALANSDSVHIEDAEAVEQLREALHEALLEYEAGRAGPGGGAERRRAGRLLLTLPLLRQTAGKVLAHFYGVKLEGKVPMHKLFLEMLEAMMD
Chain of Nuclear receptor subfamily 1 group I member 3 (Homo sapiens) (Q14994 whole entry, looked up, the tested form may be a part): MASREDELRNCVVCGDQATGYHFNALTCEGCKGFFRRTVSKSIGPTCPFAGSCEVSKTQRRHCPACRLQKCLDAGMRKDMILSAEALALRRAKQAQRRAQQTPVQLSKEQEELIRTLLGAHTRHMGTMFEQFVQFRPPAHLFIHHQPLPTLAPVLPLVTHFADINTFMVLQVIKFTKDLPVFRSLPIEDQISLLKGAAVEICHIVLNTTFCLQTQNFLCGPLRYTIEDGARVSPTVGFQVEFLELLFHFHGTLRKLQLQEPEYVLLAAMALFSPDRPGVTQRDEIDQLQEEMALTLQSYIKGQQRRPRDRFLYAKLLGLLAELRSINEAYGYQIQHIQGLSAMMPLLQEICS

As to `Oc1ccc(Nc2ccccc2)cc1`, the compound was called inactive in test [1], in [2], in test [4], in test [6], in [7] and in [8]. The AC50 is 56.3 µM (active) in test [3] and 5.96 µM (active) in [5].
For the compound `FC(F)(F)C(F)(F)C(F)(F)CI`, the compound was called inactive in test [1], in [2], in [3], in [4], in [5] and in test [6]. Further, the compound was called inactive in [7] and in test [9].
On to `CCCCCCCCCCCCCCCC[N+](C)(C)Cc1ccccc1`, for which the call in test [1], in test [2], in [3], in test [4], in test [5] and in test [6] was inactive. The compound was classed as inactive in [7].
With `FC(F)(F)C(F)(F)C(F)(F)C(F)(F)C(F)(F)C(F)(F)C(F)(F)C(F)(F)F`, the result in test [1], in test [2], in test [3], in [4], in test [5] and in test [6] was inactive. Also, the compound was classed as inactive in test [7], in test [9] and in test [8].
Take `CC/C=C\CCOC(=O)c1ccccc1`: the call in test [1], in test [2], in test [3], in [4], in [5] and in [6] was inactive. The result in test [7], in test [9] and in test [8] was inactive.
With `C#C[C@]1(O)CC[C@H]2[C@@H]3CCc4cc(OC)ccc4[C@H]3CC[C@@]21C`, the compound was classed as inactive in [1], in test [2], in [4], in test [6], in test [7] and in test [8]. Moreover, the AC50 in test [3] is 0.921 µM (active); in test [5], 0.00914 µM (active).
On to `C=C(C)C(=O)OCC(F)(F)C(F)(F)C(F)(F)C(F)(F)C(F)(F)C(F)(F)C(F)(F)F`, for which the call in test [1], in test [2], in [3], in test [4], in [6] and in test [7] was inactive. Further, the outcome in [9] and in test [8] was inactive. Further, the AC50 in test [5] is 10.5 µM (active).
Take `N=C(N)C(F)(F)C(F)(F)C(F)(F)C(F)(F)C(F)(F)C(F)(F)C(F)(F)F`: the call in [1], in [2], in test [3], in test [4], in [7] and in test [9] was inactive. Also, the AC50 in test [5] is 40.6 µM (active).
In the case of `FC(F)(F)C(F)(F)C(F)(F)C(F)(F)C(F)(F)C(F)(F)CC1CO1` (centres undefined), the compound was called inactive in [1], in [2], in test [3], in [4], in test [5] and in [6]. The compound was classed as inactive in [7], in test [9] and in test [8].
`FC(F)(Br)C(F)(F)C(F)(F)C(F)(F)C(F)(F)C(F)(F)Br`: the compound was classed as inactive in [1], in test [2], in test [3], in [4], in [7] and in [8]. Moreover, in test [5], the AC50 is 7.26 µM (active).
In the case of `C=CC(=O)OCC(F)(F)C(F)(F)C(F)(F)C(F)(F)C(F)(F)C(F)(F)C(F)(F)F`, the call in [1], in test [2], in [3], in test [4], in test [7] and in [9] was inactive. Also, the compound was classed as inactive in test [8]. Further, the AC50 in [5] was 15.6 µM (active).
Take `O=C(OCCOCCOCCOC(=O)c1ccccc1)c1ccccc1`: the result in [1], in test [2], in test [3], in [4], in test [7] and in test [9] was inactive. Further, the compound was classed as inactive in test [8]. Also, the AC50 in [5] is 2 µM (active).
On to `CC(C)(C)c1ccc(OC2CCCCC2O)cc1` (centres undefined), for which the compound was classed as inactive in [1], in test [2], in test [4], in test [5], in [7] and in test [9]. For the same compound, the compound was called inactive in [8]. The concentration at half-maximal activity (AC50) in [3] was 26.8 µM (active).
With `FC(F)(F)C(F)(F)C(F)(F)C(F)(F)C(F)(F)C(F)(F)C(F)(F)I`, the result in test [1], in test [2], in test [3], in test [4], in test [6] and in test [7] was inactive. The call in test [9] was inactive. Further, the AC50 in test [5] was 3.7 µM (active).
In the case of `OCC(F)(F)C(F)(F)C(F)(F)C(F)(F)C(F)(F)C(F)F`, the outcome in test [1], in [2], in test [3], in test [4], in test [7] and in test [9] was inactive. Besides, the compound was classed as inactive in [8]. Besides, the AC50 in test [5] is 5.4 µM (active).
`C=CC(F)(F)C(F)(F)C(F)(F)C(F)(F)C(F)(F)C(F)(F)C(F)(F)C(F)(F)C=C`: the call in test [1], in [2], in [3], in test [4], in [6] and in test [7] was inactive. The compound was classed as inactive in [9]. The AC50 in test [5] was 2.76 µM (active).
On to `Cc1cccc(N(C)C)c1`, for which the result in test [1], in test [2], in test [3], in [4], in test [5] and in test [6] was inactive. In addition, the call in [7] and in [8] was inactive.
As for `CNC(=S)NC`, the compound was classed as inactive in test [1], in test [2], in test [3], in test [4], in test [7] and in [9]. The AC50 in test [5] was 25.9 µM (active).
